In the library only some 6.6% were active in any assay of this set; here they are far more common.
HepG2 tox: qHTS for Inhibitors of TGF-b: Cytotox Counterscreen | HepG2 CAGA-GFP viability, ATP luminescence, 18 h | Potency, µM (series often up to 46.1 µM), most hits filed as cytotoxic | 410,000 tested, 0.76% active | AID 588856, 2011
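CellTiter-Glo luminescence gave cytotoxicity after 18 hours at 37 degrees C. The cells were HepG2 CAGA-GFP in 1% FBS DMEM, stimulated with 500 pg/mL TGF-beta after compound addition. %Activity was normalised to no-cell wells (complete cell-killing) and DMSO (no toxicity), and curves were fitted and classified.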
KB-V1 MDR tox: qHTS assay for MDR1-selective chemotherapeutics: Primary screen using the drug-selected MDR subline cells KB-V1; KB-V1 MDR cells viability, CellTiter-Glo, 72 h; Potency, µM (top dose mostly 46.1 µM), most hits filed as cytotoxic; 400,000 tested, 3.4% active; AID 1347076, 2019; note: nearly all actives have a fitted effect of over 60% in size
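Compound-treated KB-V1 multidrug-resistant cells, 72 h, 37 degrees C; viability by CellTiter-Glo. Fitted qHTS curves give the values.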
KB-3-1 tox: qHTS assay for MDR1-selective chemotherapeutics: Primary screen using the parental adenocarcinoma cell KB-3-1. KB-3-1 viability, CellTiter-Glo ATP luminescence, 72 h. Potency, µM (top dose mostly 46.1 µM), actives largely listed as cytotoxic. 400,000 tested, 1.4% active. AID 1347075, 2019; note: nearly all actives have a fitted effect of over 60% in size
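KB-3-1 cells, DMEM (no phenol red) + 10% FBS; compound by pin transfer, 72 h, 37 °C. Readout: CellTiter-Glo luminescence after 10 min. Data normalized, curve-fitted.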
TGFb SMAD3 inh: qHTS for Inhibitors of TGF-b; 410,000 tested, 1.2% active; Potency, µM (titrated, usually from 46.1 µM), actives largely listed as inhibitors; AID 588855, 2011; HepG2 CAGA-GFP TGF-b/SMAD3 reporter, GFP fluorescence, 18 h; TGF-beta stimulated, 500 pg/mL final; note: nearly all actives have a fitted effect of over 65% in size
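HEPG2 CAGA-GFP cells (1000/well, DMEM with 1% FBS) were pre-incubated 2 h at 37 degrees C, given compound by pin tool, then stimulated with TGF-beta at 500 pg/mL final for 18 h before per-cell GFP fluorescence imaging.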
HT1080-NT tox: qHTS for induction of synthetic lethality in tumor cells producing 2HG: qHTS for the HT-1080-NT fibrosarcoma cell line. HT-1080-NT fibrosarcoma viability, CellTiter-Glo ATP luminescence, 48 h. Potency, µM (top dose mostly 46.1 µM), hits mostly cytotoxic. 360,000 tested, 1.6% active;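 note: NT is the 2HG producing partner of a matched IDH1 knockdown line; nearly all actives have a fitted effect of over 55% in size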
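750 cells/well, RPMI + 5% FBS; 2 h settle, compound pin-transfer, 48 h at 37 degrees C. CellTiter-Glo 10 min RT, luminescence. Normalized to DMSO and media-only wells.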
HT1080 IDH1KD tx: qHTS for induction of synthetic lethality in tumor cells producing 2HG: qHTS for the HT-1080-IDH1KD cell line; HT-1080 IDH1 knockdown viability, ATP luminescence, 48 h; Potency, µM (doses to about 46.1 µM), hits mostly cytotoxic; 360,000 tested, 2% active
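Luminescent ATP read-out (CellTiter-Glo, 10 min at room temperature) after 48 h compound exposure at 37 °C gave viability of IDH1-knockdown HT-1080 cells. Activity was normalised to DMSO and cell-free wells, then fitted as concentration-response curves.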
A number is an active result; - = inactive; ? = inconclusive; . = no result shown; ! = repeats disagree; [ ] = remark or other dose. Calls come from the whole dose curve; as a rule, active = well fitted curve in the direction sought with a large enough effect; inconclusive = small, poorly fitted or top-dose-only effect, or another doubt; inactive = no such curve, though single readings can be large; an effect the other way counts as inactive or inconclusive.

SMILES	HepG2 tox	KB-V1 MDR tox	KB-3-1 tox	TGFb SMAD3 inh	HT1080-NT tox	HT1080 IDH1KD tx
CCOc1ccc(C(=O)NCCc2csc(-c3cccnc3)n2)cc1	-	?	-	-	.	.
c1ccc(-c2nc3ccccc3[nH]2)nc1	-	-	-	-	-	-
Cc1ccc(-n2[nH]c(C)c(C=Nc3ccc4[nH]c(=O)[nH]c4c3)c2=O)cc1C	-	?	?	-	23.1µM	23.1µM
CCn1cc(C(=O)O)c(=O)c2cc(F)c(N/N=C/c3ccccc3[N+](=O)[O-])cc21	-	13µM	-	-	-	-
Cc1nnc(SCCn2c(N3CC(C)CC(C)C3)nc3c2c(=O)n(C)c(=O)n3C)s1 (stereo not drawn)	-	21µM	-	-	-	-
CC(C)NC(=O)c1c(O)c2ccccc2[nH]c1=O	-	-	?	-	?	3.2µM
O=C(Nc1ccc(Cl)cn1)c1cccc(S(=O)(=O)N2CCCC2)c1	-	16.4µM	-	-	-	-
COc1ccccc1N1CCN(c2nc(C)nc3c2oc2ccccc23)CC1	-	1.1µM	1.4µM	?	1.1µM	1.3µM
C=CCn1c(C)cc(C2=NNC(=NCc3ccccc3)SC2)c1C	-	9.2µM	?	-	?	?
CCN(CC(=O)Nc1ccc(OC)cc1)C(=O)c1cc(-c2cccs2)nn1-c1ccccc1	-	20.6µM	-	-	-	-
COc1ccc(C)cc1S(=O)(=O)N(C)CC(=O)N1CCC(C(N)=O)CC1	-	-	-	-	-	-
O=C(Cn1nnc2sc3c(c2c1=O)CCCC3)Nc1ccc(F)c(Cl)c1	-	-	-	?	.	.
Brc1cccc(CN2CCCCCC2)c1	-	?	-	-	-	-
Cc1ccc(S(=O)(=O)Nc2ccc3cn[nH]c3c2)c(C)c1	-	-	-	-	-[9.24 µM]	-
NC(=S)Nc1nc2ccccc2s1	-	8.2µM	?	?	-	15µM
O=C(Nc1ccc(F)cc1)NC1(C(=O)NCc2ccc3c(c2)OCO3)CCCCC1	-	16.4µM	-	-	-	-
CCOC(=O)c1sc(NC(=O)c2cccc(S(=O)(=O)N3CCc4ccccc43)c2)c(C#N)c1C	-	-	21µM	?	?	?
CN(c1cccc(NC(=O)CN(c2ccc(C34CC5CC(CC(C5)C3)C4)cc2)S(C)(=O)=O)c1)S(C)(=O)=O	-	18.4µM	?	11.2µM	?	20µM
CSCCC(NS(=O)(=O)c1ccc(Cl)cc1)C(=O)OCc1cccc(Cl)c1 (stereo not drawn)	-	?	-	?	-	-
O=C(CN(c1ccc2c(c1)OCCO2)S(=O)(=O)c1ccccc1)NCc1ccc(Cl)cc1	-	3.7µM	-	-	-	-
NC(=O)c1ccc2nc(-c3ccc(Oc4ccc(Cl)cc4)cc3)[nH]c2c1	.	-	-	.	.	.
Cc1ccc(Cn2c(CNS(=O)(=O)c3ccc(Cl)s3)nc3cccnc32)cc1	-	.	.	-	.	.
CC(C)Oc1cc(N)c(Cl)cc1Cl	-	-	-	-	-	-
CC(C)C[C@H]1CNC(=S)N1CC1CCCN1C[C@H](Cc1ccc(O)cc1)N1C[C@H](Cc2ccccc2)N(CC2CCCCC2)C1=S (stereo partly drawn)	-	-	-	?	?	-
CCCN1CNc2c(c(=O)[nH]c(=S)n2CCc2ccc(Cl)cc2Cl)C1	.	.	.	.	-	-
SMILES	HepG2 tox	KB-V1 MDR tox	KB-3-1 tox	TGFb SMAD3 inh	HT1080-NT tox	HT1080 IDH1KD tx
CC1(C)CC1C(=O)Nc1ccc([N+](=O)[O-])cc1Br (stereo not drawn)	-	-	-	-	-	-
CCc1ccc(CCC(=O)N2CCN(S(=O)(=O)c3sc(C(=O)O)c(C)c3C(=O)O)CC2)cc1	-	-	-	?	-	-
CC(=O)c1ccc(C(=O)N(CCCN(C)C)c2nc3c(C)c(C)ccc3s2)cc1	-	-	-	?	.	.
O=C(NCCCN1CCN(c2ccccc2F)CC1)c1ccc2nc(Cc3ccccc3)oc2c1	-	.	.	?	.	.
O=C(Nc1cccnc1Cl)c1ccc(S(=O)(=O)N2CCCCCC2)cc1	-	9.2µM	-	-	-	-
Cc1cc(=O)[nH]c2nnc(SCc3c(F)cccc3Cl)n12	-	.	.	-	.	.
COc1cccc(CNC(=O)Cn2nc(N3CCN(c4ccccc4OC)CC3)ccc2=O)c1	-	-	-	-	.	.
Cc1ccccc1S(=O)(=O)Cc1ccc(C(=O)N2CCN(c3cccc(C)c3C)CC2)o1	-	5.8µM	5.2µM	?	5.8µM	6.5µM
COC1=C(Nc2ccc(C)cc2)C(=O)c2ccccc2C1=O	-	18.4µM	-	?	-	-
Cc1cccc2c1N(C(=O)c1ccco1)C(C)(C)c1ssc(=S)c1-2	-	?	-	-	-	-
Cc1ccc2onc(CC(=O)Nc3ccc(C(C)C)cc3)c2c1	-	-	-	-	.	.
COc1cc(OC)nc(Nc2nc(C(N)Cc3ccc(Cl)cc3)cs2)n1 (stereo not drawn)	11µM	?	?	?	23µM	?
Cc1ccc2nc(NC(=O)c3ccc(S(=O)(=O)N4CCCc5ccccc54)cc3)sc2c1	-	-	-	-	18µM	16µM
CC(C)(C)C(=O)Cn1c(=O)n(-c2ccccc2)c(=O)c2c3c(sc21)CCC3	-	-	-	-	.	.
CC(=O)N1CCCc2cc(S(=O)(=O)N3CCC(C)CC3)ccc21	-	21µM	-	?	-	-
CCCCOc1ccc(C(=O)NCC(=O)NCCOc2ccccc2OC)cc1	-	-	-	-	-	-
CCOc1cc(N2CCOCC2)c(OCC)cc1NC(=O)c1cc(S(=O)(=O)N2CCOCC2)ccc1Cl	-	?	?	?	-	-
Cc1cc(C)c(Cn2c(=O)n(CCCCCC(=O)NCc3ccc4c(c3)OCO4)c(=O)c3sccc32)c(C)c1	-	.	.	-	.	.

Screening results as filed in PubChem.
